Measured values reported in PubChem BioAssay (NCI).
“And” between values parts separate entries of the source, which are not always exact repeats. Equal values may be shown once. About 83,000 compounds went through this panel and 20% of them were active in at least one assay; those are over-represented in the sample as a whole.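 The test compound was applied at a single concentration to cells in 96-well plates for 48 hours, and percent growth was recorded.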 A number with no mark means an inactive call. The source made the active and inactive calls. The calls were made as follows: active = growth percent below 10; inactive = the rest.

system: MDA-MB-468 breast; assay: NCI-60 one-dose screen, 48 h (100 = growth as untreated, 0 = no growth, -100 = all killed); details: 10 µM unless noted

Row | SMILES | growth
1 | O=C(O)CC1CCN(c2ccc3nnc(Cl)n3n2)CC1 | 101%
2 | CC(C)(C)OC(=O)CN1CCc2c(sc3ncnc(N/N=C/c4ccccc4Br)c23)C1 | 88.5%
3 | C#Cc1cccc(Nc2ncnc3cc4c(cc23)OCCOCCOCCO4)c1 | -26.7% (active)
4 | O=C(CNc1nc(-c2cccc([N+](=O)[O-])c2)cs1)Nc1cccc(Cl)c1 | 98%
5 | CCOc1nc(-c2ccccc2)cc2c(O)c(-c3nnco3)[nH]c(=O)c12 | 16.6%
6 | CCCCc1ccc(Nc2ccc(Nc3ccc(CCCC)cc3S(=O)(=O)O)c3c2C(=O)c2ccccc2C3=O)c(S(=O)(=O)O)c1 | 112%
7 | c1cc(C2=N[C@@H]3c4ccccc4C[C@@H]3O2)nc(C2=N[C@@H]3c4ccccc4C[C@@H]3O2)c1 | 95.8%
8 | Nc1ccccc1SC(CC(=O)c1ccccc1)c1cccc([N+](=O)[O-])c1 (centres undefined) | 85.9% and 77.9%
9 | CCN(CC)CCNC(=O)C(Cl)=C1C(Cl)=C(Cl)C(Cl)=C1Cl | 75.8%
10 | COC(=O)CC1=C(C)/C(=C/c2[nH]c(-c3ccc[nH]3)cc2OC)N=C1C | 19%
11 | COc1c(-c2c3sc(=O)[nH]c3nc3c2c(=O)[nH]n3C(C)C)cc2c(c1OC)OCO2 | 102%
12 | O=C(CC(C(=O)c1ccccc1)N1CCN(Cc2ccccc2)CC1)c1ccccc1 (centres undefined) | 70.1%
13 | OC(c1cc2ccc(C(F)(F)F)cc2c2cc(C(F)(F)F)ccc12)C1CCCCN1 (centres undefined) | -74% (active)
14 | O=C(CN1CCN(c2ccc(Cl)cc2)CC1)N1CCN(c2nnc(-c3ccc(Cl)cc3)c(-c3ccc(Cl)cc3)n2)CC1 | 87.5%
15 | O=C(O)c1ccccc1.[Ag] | 90.4%
16 | CC1=NN(c2ccc(S(=O)(=O)O)cc2)C(=O)C1N=Nc1ccc(-c2ccc(N=Nc3ccc(OS(=O)(=O)c4ccc(C)cc4)cc3)c(S(=O)(=O)O)c2)cc1 (centres undefined) | 86.8%
17 | Cc1cc(Cl)cc(Cc2cc(Cl)cc(C)c2O)c1O | 50.2%
18 | Brc1ccc2c(c1)-c1ccccc1C1=NCCN12 | -45% (active)
19 | C[C@H](Oc1cc(-c2cnn(C3CCNCC3)c2)cnc1N)c1c(Cl)ccc(F)c1Cl | 34.9%
20 | CCNC(=S)NNC(=O)c1cc2ccc1CCc1ccc(cc1)CC2 | 106%

Row | SMILES | growth
21 | COc1ccc2c(c1)N(CCO)C1=C(C(=O)OC1)C2c1ccc(OC)c(OC)c1 (centres undefined) | 0.0938% (active)
22 | O=C(CCl)N1c2cccc3cccc(c23)N(C(=O)CCl)C1c1cn(-c2ccccc2)nc1-c1cccc([N+](=O)[O-])c1 | 101%
23 | Cn1cc(-c2csc(-c3cn(C)c4ncccc34)n2)c2cccnc21 | -10.8% (active)
24 | N#C/C(=C\N1C(=O)/C(=C/c2cccc([N+](=O)[O-])c2)SC1=S)c1nc2ccccc2s1 | 81.7%
25 | O=C(O)c1ccc(NC(=O)c2cccc(Nc3ccnc(C(F)(F)F)c3)c2)cc1 | 108%
26 | COc1ccc(Cn2cc3c(c2-c2ccccc2)CC(C)(C)c2cnoc2-3)cc1 | 3.53% (active)
27 | CC12OC(CC(O)C1O)n1c3ccccc3c3c4c(c5c6ccccc6n2c5c31)C(=O)N(CCN1CCOCC1)C4=O (centres undefined) | -30.4% (active)
28 | CCN1CCN(/C(=N\c2sc(-c3ccccc3)nc2-c2ccccc2)c2ccccc2)CC1 | 75.3%
29 | Cc1ccc(O)c(NC(=O)c2cccc(Nc3ccnc(C(F)(F)F)c3)c2)c1 | 46%
30 | Cc1ccc(C(=O)N/N=C/c2cccc([N+](=O)[O-])c2)cn1 | 89.5%
31 | CC(=O)c1c(/C=C/c2ccc(C)cc2)c2ccccc2[nH]c1=O | 110%
32 | N#CC(C#N)=Cc1c(-c2ccccc2)[nH]c2ccccc12 | 32%
33 | Cc1cc(-c2ccc(Cl)cc2)n(Cc2nnc(SCC(=O)Nc3ccc(S(N)(=O)=O)cc3)n2C2CCCCC2)n1 | 117%
34 | Cc1ccc(S(=O)(=O)NC(CCC(=O)Nc2ccc(Cl)cc2)C(=O)Nc2ccc(Cl)cc2)cc1 (centres undefined) | 29%
35 | COc1cc2oc(-c3cccc(NC(=O)[C@@H](N)C(C)C)c3)cc(=O)c2c(OC)c1OC | 99.5%
36 | CCOC(=O)C1OC1(c1ccccc1)c1ccccc1 (centres undefined) | 104%
37 | COc1cccc2c1C(=O)c1c(O)c3c(c(O)c1C2=O)C[C@](O)(C(=O)CO)C[C@H]3O[C@@H]1C[C@@H](NC(=O)CCCN(C)C2(c3ccc(F)cc3)CC3CCC2C3)[C@H](O)[C@@H](C)O1 (some centres undefined) | -82.4% (active)
38 | C#Cc1c2c(c(OC)c3c1OCO3)[C@H]([C@H]1OC(=O)c3c1ccc(OC)c3OC)N(C)CC2 | 79.9%
39 | Cc1cccc(-c2cn3ccnc3c(-c3ccc4ncn(Cc5ccccc5)c4c3)n2)c1 | 83.4%
